Assay [1] deals with PRMT1 (protein arginine N-methyltransferase 1). Description: small molecules binding arginine methyltransferase PRMT1 – biochemical, small-molecule microarray, 635 nm fluorescence, primary screen (AID 1088).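 Further: binding of Prmt1 protein to compounds spotted on small-molecule microarray slides.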 The following applies: higher = more signal.
Assay [2] is described as follows: growth effects on S. cerevisiae YJM789 – YJM789 clinical isolate, OD600, 24 h, basal, primary screen (AID 1089).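 Further: growth of clinical yeast isolate S. cerevisiae YJM 789 seeded 1000 cells per well; test concentration not given here.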 The note with it: higher = more signal, called active from +8 up or from −8 down.
Assay [3] can be described thus: S. pombe growth modifiers, basal conditions – strain 972, OD600, 24 h, no modulator, primary screen (AID 1090).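 Further: basal condition with compound alone and no growth modifier present; test concentration not given here.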 The note with it: S. pombe 972 growth, higher = more signal, called active from +8 up or from −8 down.
A short description of assay [4]: budding yeast growth modifiers under rapamycin – strain BY4716, OD600, 96 h, primary screen (AID 1091). Further: test concentration not given here. The note with it: S. cerevisiae BY4716 + rapamycin, higher = more signal, called active from +8 up or from −8 down.
Assay [5] concerns the target Torsin-1A-interacting protein 2 (Homo sapiens) (UniProt Q8NFQ8). As to the kind of experiment: small molecules binding lysate-expressed LULL1 – cell lysate, human LULL1 lysate, 635/667 nm fluorescence, primary screen (AID 1092).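 Further: probe is lysate of COS7 cells overexpressing human LULL1; score merges per-feature 667 nm fluorescence with signal-to-noise.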 The following applies: small-molecule microarray, hLULL1 lysate binding, 635 nm fluorescence; higher = more signal.
A short description of assay [6]: optical density change of DRC41 E. coli – strain DRC41, OD650, 24 h, E. coli filamentation project, primary screen (AID 1093).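 Further: MC1000 strain lacking acrAB efflux and sulA so SOS filamentation is blocked; test concentration not given here.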 The following applies: E. coli DRC41 growth, higher = more signal, called active from +8 up or from −8 down.
The nature of assay [7]: probe aLefty2 binding to arrayed compounds – biochemical, biotinylated probe, 635/667 nm fluorescence, primary screen (AID 1094).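 Further: score merges spot fluorescence near 667 nm with spot signal-to-noise ratio.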 The note with it: small-molecule microarray, higher = more signal.
Assay [8] concerns Noggin (protein binding on small-molecule microarray). As to the kind of experiment: small molecules binding Noggin protein – biochemical, 635/667 nm fluorescence, primary screen (AID 1095).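 Further: score merges 667 nm feature fluorescence with signal to noise over triplicate slides.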 The note with it: 635 nm fluorescence, higher = more signal.
The target in assay [9] is Neurogenic locus notch homolog protein 3 (Homo sapiens) (UniProt Q9UM47). Description: small molecules binding NOTCH3 protein – biochemical, 635/667 nm fluorescence, primary screen (AID 1096). The note with it: small-molecule microarray, 635 nm fluorescence, higher = more signal.
Chain of Neurogenic locus notch homolog protein 3 (Homo sapiens) (Q9UM47 whole entry, looked up): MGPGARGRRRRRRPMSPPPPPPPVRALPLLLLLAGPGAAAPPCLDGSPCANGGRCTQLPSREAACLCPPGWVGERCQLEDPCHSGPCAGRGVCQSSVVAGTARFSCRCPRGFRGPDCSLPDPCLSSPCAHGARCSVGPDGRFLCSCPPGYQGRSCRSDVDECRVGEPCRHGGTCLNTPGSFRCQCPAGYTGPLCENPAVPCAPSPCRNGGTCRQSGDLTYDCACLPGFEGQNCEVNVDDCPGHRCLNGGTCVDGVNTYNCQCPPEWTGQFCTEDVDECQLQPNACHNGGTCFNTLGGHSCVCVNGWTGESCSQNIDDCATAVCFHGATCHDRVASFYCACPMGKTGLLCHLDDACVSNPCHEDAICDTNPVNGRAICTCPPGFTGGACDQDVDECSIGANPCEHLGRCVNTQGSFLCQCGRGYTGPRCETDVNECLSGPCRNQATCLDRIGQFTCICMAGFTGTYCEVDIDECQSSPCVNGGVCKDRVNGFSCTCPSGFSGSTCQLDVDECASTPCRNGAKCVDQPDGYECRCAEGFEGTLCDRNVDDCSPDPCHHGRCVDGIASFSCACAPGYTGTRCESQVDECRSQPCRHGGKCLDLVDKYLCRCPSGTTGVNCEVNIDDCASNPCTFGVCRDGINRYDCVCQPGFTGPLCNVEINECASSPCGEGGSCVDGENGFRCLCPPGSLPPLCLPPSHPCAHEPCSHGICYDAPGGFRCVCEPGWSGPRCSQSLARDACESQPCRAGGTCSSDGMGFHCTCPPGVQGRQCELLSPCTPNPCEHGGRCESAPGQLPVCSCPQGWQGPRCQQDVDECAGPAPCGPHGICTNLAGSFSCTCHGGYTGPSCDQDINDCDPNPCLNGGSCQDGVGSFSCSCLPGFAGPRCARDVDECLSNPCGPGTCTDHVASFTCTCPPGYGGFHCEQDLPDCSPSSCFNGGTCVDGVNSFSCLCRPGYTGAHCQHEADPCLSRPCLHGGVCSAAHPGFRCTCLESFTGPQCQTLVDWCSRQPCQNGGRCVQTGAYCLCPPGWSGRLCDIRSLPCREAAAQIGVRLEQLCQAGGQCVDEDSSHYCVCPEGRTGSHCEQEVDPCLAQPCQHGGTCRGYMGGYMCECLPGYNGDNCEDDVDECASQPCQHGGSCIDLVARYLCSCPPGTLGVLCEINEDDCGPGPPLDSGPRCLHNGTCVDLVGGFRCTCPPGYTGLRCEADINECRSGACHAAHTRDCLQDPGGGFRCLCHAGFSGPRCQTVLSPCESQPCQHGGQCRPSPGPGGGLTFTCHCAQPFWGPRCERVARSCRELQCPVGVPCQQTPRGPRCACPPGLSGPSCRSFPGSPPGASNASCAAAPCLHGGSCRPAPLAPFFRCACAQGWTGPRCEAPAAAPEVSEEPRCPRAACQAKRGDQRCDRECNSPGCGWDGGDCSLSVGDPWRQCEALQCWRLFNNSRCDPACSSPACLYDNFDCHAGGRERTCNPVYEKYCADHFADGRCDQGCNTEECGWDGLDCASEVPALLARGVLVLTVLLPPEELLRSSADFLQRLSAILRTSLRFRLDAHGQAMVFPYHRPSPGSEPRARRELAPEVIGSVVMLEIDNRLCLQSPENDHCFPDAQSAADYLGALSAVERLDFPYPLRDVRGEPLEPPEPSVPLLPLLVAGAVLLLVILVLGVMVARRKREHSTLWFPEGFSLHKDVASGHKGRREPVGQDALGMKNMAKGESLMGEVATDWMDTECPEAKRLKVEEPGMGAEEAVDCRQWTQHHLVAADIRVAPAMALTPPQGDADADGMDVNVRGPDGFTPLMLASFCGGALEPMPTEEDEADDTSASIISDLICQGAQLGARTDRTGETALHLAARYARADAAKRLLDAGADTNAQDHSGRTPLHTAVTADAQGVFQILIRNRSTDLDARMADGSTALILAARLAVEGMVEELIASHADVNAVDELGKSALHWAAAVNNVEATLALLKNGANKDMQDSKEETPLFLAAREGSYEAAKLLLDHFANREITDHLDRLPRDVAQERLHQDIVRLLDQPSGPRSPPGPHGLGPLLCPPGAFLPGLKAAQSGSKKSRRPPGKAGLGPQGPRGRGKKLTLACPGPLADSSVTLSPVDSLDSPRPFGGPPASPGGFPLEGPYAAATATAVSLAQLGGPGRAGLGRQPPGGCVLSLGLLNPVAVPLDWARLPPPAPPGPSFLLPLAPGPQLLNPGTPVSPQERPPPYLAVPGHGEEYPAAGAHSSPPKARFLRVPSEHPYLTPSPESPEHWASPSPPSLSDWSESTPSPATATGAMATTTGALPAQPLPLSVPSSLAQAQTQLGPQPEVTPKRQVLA
The nature of assay [10]: probe aEGFR binding to arrayed compounds – biochemical, biotinylated probe, 635/667 nm fluorescence, primary screen (AID 1097).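 Further: probe is a biotinylated anti-EGFR antibody binding compounds printed on slides; score combines fluorescence near 667 nm and signal to noise of each spot.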 The following applies: small-molecule microarray, higher = more signal.

The results in this text go back to PubChem BioAssay.

Calls of active or inactive are those of the source.

Chain of Torsin-1A-interacting protein 2 (Homo sapiens) (Q8NFQ8 whole entry, looked up): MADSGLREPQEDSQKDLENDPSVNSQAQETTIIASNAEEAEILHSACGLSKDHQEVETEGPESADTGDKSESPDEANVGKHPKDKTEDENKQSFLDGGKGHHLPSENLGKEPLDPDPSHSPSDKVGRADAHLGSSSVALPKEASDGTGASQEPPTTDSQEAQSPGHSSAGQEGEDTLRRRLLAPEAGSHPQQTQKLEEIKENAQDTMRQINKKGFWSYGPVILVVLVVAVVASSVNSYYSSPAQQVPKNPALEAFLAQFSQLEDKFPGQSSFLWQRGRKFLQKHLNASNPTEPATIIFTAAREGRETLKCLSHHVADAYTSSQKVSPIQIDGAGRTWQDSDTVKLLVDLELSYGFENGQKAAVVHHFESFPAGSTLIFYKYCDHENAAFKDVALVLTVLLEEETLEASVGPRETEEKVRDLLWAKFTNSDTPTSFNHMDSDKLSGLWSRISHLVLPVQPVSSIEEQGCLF

Turning to `CN1C(=O)C2C=CC(C(O)c3cccs3)N(N(c3ccccc3)c3ccccc3)C2C1=O` (stereo not given), the composite z-score in assay [1] is 1.2; in assay [5], 2.62; in [7], 0.0453; in assay [8], 0.0625; in assay [9], 0.932; in assay [10] it was -0.17. The z-score is 1 (inactive) in assay [2], 0.881 (inactive) in assay [3], 0.571 (inactive) in assay [4] and -0.874 (inactive) in [6].
For the compound `O=C(O)C1=CC[C@H]2C(=O)N(c3ccccc3)C(=O)[C@@H]12`, the composite z-score in assay [1] was 0.964; in [5] it was 2.5; in assay [7], 0.0694; in [8] it was -0.312; in [9], 1.06; in [10], 0.186. The z-score in assay [2] was 0.735 (inactive); in [3], 1.38 (inactive); in assay [4], 1.52 (inactive); in [6], -0.148 (inactive).
As to `Cc1ccc(S[C@]2(C(=O)NC(C)C)CC(=O)N(Cc3ccccc3)[C@@H]2c2ccc(CO)cc2)cc1`, the composite z-score is -0.251 in [1]; 0.228 in assay [5]; -0.0593 in assay [7]; -0.371 in assay [8]; -0.312 in assay [9]; -0.18 in assay [10]. For the same compound, the z-score in assay [2] was -1.58 (inactive); in [3], 0.433 (inactive); in assay [4], -0.632 (inactive); in assay [6] it was 1.31 (inactive).
Take `CC(C)N1C(=O)[C@@]2(Cc3ccccc31)c1ccccc1C(=O)N(Cc1ccccc1)[C@H]2c1ccc(CO)cc1`: the composite z-score in assay [1] is -0.0364; in assay [5], 0.0342; in assay [7], -0.578; in assay [8], 0.209; in assay [9] it was -0.508; in [10], -0.424. Besides, the z-score is 1.43 (inactive) in assay [2], 0.555 (inactive) in assay [3], -0.204 (inactive) in assay [4] and 0.365 (inactive) in assay [6].
For `CCCCC(=C=CC[C@@H](O)c1ccccc1OCCO)C[C@@H](O)c1ccccn1`, the composite z-score was 1.35 in assay [1]; 2.3 in assay [5]; -0.119 in assay [7]; 0.191 in assay [8]; 0.311 in assay [9]; -0.0238 in assay [10]. Moreover, the z-score in [2] is 0.0466 (inactive); in assay [3], -0.314 (inactive); in assay [4] it was -1.14 (inactive); in assay [6], 0.0399 (inactive).
For `O=C1C[C@@](C(=O)NCC(F)(F)F)(c2ccc([N+](=O)[O-])cc2)[C@@H](c2ccc(CO)cc2I)N1CC12CC3CC(CC(C3)C1)C2`, the composite z-score was 1.55 in [1]; 2.73 in assay [5]; -0.189 in [7]; 0.515 in [8]; 0.978 in [9]; -0.206 in [10]. Further, the z-score in assay [2] was -1.36 (inactive); in assay [3], -0.301 (inactive); in [4], 21.1 (active); in assay [6] it was 0.548 (inactive).
With `COCCOC(=O)N1C(=O)[C@@]2(c3cc(C#CCNC(N)=O)ccc31)[C@H](C(=O)Nc1nc3ccccc3s1)[C@H]1C(=O)O[C@H](c3ccccc3)[C@H](c3ccccc3)N1[C@@H]2c1ccc(O)cc1`, the composite z-score in [1] was 1.47; in assay [5] it was 1.35; in [7], -0.103; in assay [8], 0.939; in assay [9], 0.986; in [10], 0.0654. Also, the z-score is 1.45 (inactive) in assay [2], 1.16 (inactive) in assay [3], 1.32 (inactive) in [4] and -0.264 (inactive) in assay [6].
Turning to `C[C@H]1C2[C@H](Cc3ccccc3)NC(=O)[C@]23C(=O)N[C@@H](Cc2ccccc2)C(=O)N2CCC[C@H]2C(=O)NC/C=C/CC/C=C/C3[C@@H]2O[C@]12C` (stereo not given in full), the composite z-score is 1.05 in assay [1]; 1.7 in [5]; -0.0666 in assay [7]; 0.79 in assay [8]; 0.977 in assay [9]; -0.135 in assay [10]. In addition, the z-score in assay [2] is -0.501 (inactive); in assay [3] it was -0.36 (inactive); in [4] it was -0.441 (inactive); in [6], -0.269 (inactive).
Turning to `C=C(CCCC)C(=O)CC[C@H](OC(=O)c1ccccc1-c1ccccc1C(=O)O)c1cccc(OCCO)c1`, the composite z-score is 0.317 in assay [1]; 1 in assay [5]; -0.186 in [7]; 0.135 in [8]; -0.186 in [9]; -0.221 in assay [10]. In addition, the z-score in assay [2] was -0.0349 (inactive); in [3], -0.386 (inactive); in [4], -0.678 (inactive); in assay [6] it was 0.171 (inactive).
Regarding `CCCCC(=C=CC[C@@H](O)c1ccc(OCCO)cc1)CCO`, the composite z-score in assay [1] was 0.571; in assay [5] it was 1.6; in assay [7] it was -0.135; in [8] it was 0.424; in [9], -0.0085; in [10], -0.333. For the same compound, the z-score in [2] was -0.026 (inactive); in [3], -1.56 (inactive); in assay [4] it was -1.06 (inactive); in assay [6] it was 0.639 (inactive).
In the case of `CO[C@H]1O[C@H](CO)[C@@H](OC(=O)Nc2ccccc2)[C@@H]2OC(=O)[C@@H](Cc3ccccc3)C/C=C/C[C@H](Cc3ccccc3)C(=O)O[C@@H]12`, the composite z-score is 1.2 in assay [1]; 1.41 in [5]; 0.142 in [7]; -0.0235 in [8]; -0.151 in assay [9]; -0.0697 in assay [10]. In addition, the z-score was 0.552 (inactive) in [2], -0.0693 (inactive) in assay [3], 1.04 (inactive) in [4] and 0.386 (inactive) in assay [6].
`CC(C)C[C@@H]1NC(=O)[C@H]2C[C@@H](C(=O)O)[C@@H](c3cccc(OCCO)c3)N2C1=O`: the composite z-score in [1] turned out to be 0.779; in [5], 2.06; in assay [7], 0.276; in assay [8], 0.492; in assay [9], 0.632; in [10] it was 0.0588. Besides, the z-score was 0.395 (inactive) in assay [2], -0.907 (inactive) in assay [3], -0.529 (inactive) in assay [4] and 0.767 (inactive) in assay [6].
With `CC(=O)NCCCC[C@@H]1NC(=O)[C@H]2C[C@@H](C(=O)O)[C@@H](c3cccc(OCCO)c3)N2C1=O`, the composite z-score in assay [1] stood at 1.54; in assay [5], 2.49; in [7] it was 0.122; in [8] it was 1.58; in assay [9] it was 1.11; in [10], 0.189. The z-score in assay [2] was 0.341 (inactive); in assay [3], -0.198 (inactive); in assay [4] it was -0.453 (inactive); in assay [6], -0.147 (inactive).
In the case of `O=C/C=C/c1ccc(-c2ccccc2)cc1`, the composite z-score in [1] is -0.645; in [5], -0.7; in assay [7], -0.103; in [8], -0.339; in [9], -0.586; in assay [10] it was -0.15. The z-score in assay [2] was -25.4 (active); in assay [3] it was -19.9 (active); in [4] it was -5.08 (inactive); in assay [6], -0.168 (inactive).
With `C=CCOC(=O)[C@H]1[C@@H]2C(=O)O[C@@H](c3ccccc3)[C@@H](c3ccccc3)N2[C@@H](c2ccc(OCCOC(=O)[C@H]3C[C@H]4C(=O)NCC(=O)N4[C@H]3c3cccc(OCCO)c3)cc2)[C@]12C(=O)Nc1ccc(I)cc12`, the composite z-score in assay [1] was 1.54; in [5], 2.78; in [7], -0.172; in assay [8] it was 1.69; in [9], 1.06; in assay [10] it was 0.0389. In addition, the z-score in assay [2] was 1.29 (inactive); in [3], 0.682 (inactive); in [4], 3.48 (inactive); in assay [6], 0.0763 (inactive).
